p53 mut binder: binders of human mutant p53 | small molecule microarray binding, anti-GST fluorescence | calls only | 0.4% of 17,000 active | AID 624136;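 active means compounds whose four printed spots each glow above background more than chance allows, each with a p-value under 7%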
NFkB binder: NF-kappa-B p105 (human) binding. P19838. Small molecule microarray, anti-His fluorescence binding. calls only. 1.3% of 17,000 active. AID 624139;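 active means spot fluorescence over background significantly raised, with a chance value under 7% in all four replicate spots of the compound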;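 further: probe protein is his-tagged human p50 processed subunit at 1 µg/ml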
STAT3 SMM: STAT3 (human) binding; P40763; Small molecule microarray, His-STAT3 binding, anti-His fluorescence; calls only; 0.2% of 17,000 active;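 active means compounds whose four printed spots each show fluorescence over background unusually high for their array block, chance value under 7%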
Target sequence (P40763 whole entry, looked up): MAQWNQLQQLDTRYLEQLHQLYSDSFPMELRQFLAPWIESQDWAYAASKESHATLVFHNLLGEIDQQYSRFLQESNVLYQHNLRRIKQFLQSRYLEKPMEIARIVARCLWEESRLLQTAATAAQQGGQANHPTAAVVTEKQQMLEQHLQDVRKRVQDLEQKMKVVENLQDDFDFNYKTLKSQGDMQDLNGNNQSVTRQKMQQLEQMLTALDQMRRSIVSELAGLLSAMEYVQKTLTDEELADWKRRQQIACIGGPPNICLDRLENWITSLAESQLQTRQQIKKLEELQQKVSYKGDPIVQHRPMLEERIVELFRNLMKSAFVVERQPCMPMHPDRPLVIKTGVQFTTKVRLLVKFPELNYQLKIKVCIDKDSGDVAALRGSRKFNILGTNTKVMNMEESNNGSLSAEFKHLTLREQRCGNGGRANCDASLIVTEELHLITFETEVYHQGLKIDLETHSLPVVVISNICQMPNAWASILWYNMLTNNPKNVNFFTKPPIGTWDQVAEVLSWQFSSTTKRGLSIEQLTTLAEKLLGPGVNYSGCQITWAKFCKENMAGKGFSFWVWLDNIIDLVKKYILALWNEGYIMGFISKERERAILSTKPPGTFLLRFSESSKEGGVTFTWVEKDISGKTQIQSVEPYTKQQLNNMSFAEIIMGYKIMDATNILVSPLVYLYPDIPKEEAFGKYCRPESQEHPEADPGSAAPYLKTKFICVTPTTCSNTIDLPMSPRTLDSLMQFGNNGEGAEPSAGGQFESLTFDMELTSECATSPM
Myc binder: binders of human c-Myc | P01106 | small molecule microarray, His-c-Myc binding, anti-His fluorescence | calls only | 1.5% of 17,000 active;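 active means spot fluorescence over background with P-value below 7% in all four replicate spots, showing protein binding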
Calls only. Shown are actives, neighbours in structure and some others; about 2.5% of the full set was active somewhere.

How did COc1ccc(CN(C)C[C@@H]2Oc3ccc(NC(=O)Nc4ccc(OC)cc4)cc3C(=O)N([C@@H](C)CO)C[C@@H]2C)cc1 do in these assays?
p53 mut binder: inactive; NFkB binder: inactive; STAT3 SMM: inactive; Myc binder: inactive

How did COc1cc(-c2nc3ccccc3s2)cc(Br)c1OCC(=O)O do in these assays?
p53 mut binder: inactive; NFkB binder: inactive; STAT3 SMM: inactive; Myc binder: active

How did Cc1noc(C)c1NC(=O)Nc1ccc2c(c1)C(=O)N([C@H](C)CO)C[C@H](C)[C@H](CN(C)C(=O)C1CCCCC1)OCCCC[C@H](C)O2 do in these assays?
p53 mut binder: inactive; NFkB binder: inactive; STAT3 SMM: active; Myc binder: inactive

What do the screens show for `COc1ccc(OCC(=O)Nc2ccccc2-c2nc3ccccc3s2)cc1`?
p53 mut binder: inactive; NFkB binder: inactive; STAT3 SMM: inactive; Myc binder: inactive

How did C[C@H]1CN([C@@H](C)CO)C(=O)c2cccc(NC(=O)C3CCOCC3)c2O[C@H]1CN(C)S(=O)(=O)c1cn(C)cn1 do in these assays?
p53 mut binder: inactive; NFkB binder: inactive; STAT3 SMM: inactive; Myc binder: inactive

What do the screens show for `C[C@H]1CCCCO[C@H](CN(C)C(=O)Nc2ccc(C(F)(F)F)cc2)[C@@H](C)CN([C@@H](C)CO)C(=O)c2cc(NS(C)(=O)=O)ccc2O1`?
p53 mut binder: inactive; NFkB binder: active; STAT3 SMM: active; Myc binder: active

Results for C[C@@H]1CN([C@H](C)CO)C(=O)Cc2cc(NC(=O)CCN3CCOCC3)ccc2O[C@H]1CN(C)Cc1ccc(-c2ccccc2)cc1 ?
p53 mut binder: inactive; NFkB binder: inactive; STAT3 SMM: inactive; Myc binder: inactive

How did Cc1noc(C)c1NC(=O)Nc1ccc2c(c1)C(=O)N([C@@H](C)CO)C[C@@H](C)[C@H](CN(C)C(=O)C1CCCCC1)OCCCC[C@H](C)O2 do in these assays?
p53 mut binder: inactive; NFkB binder: active; STAT3 SMM: inactive; Myc binder: active

What do the screens show for `Cc1c(CC(=O)O)c(=O)oc2cc(OCC(=O)O)ccc12`?
p53 mut binder: inactive; NFkB binder: inactive; STAT3 SMM: inactive; Myc binder: active

How did C[C@H]1CN([C@@H](C)CO)C(=O)c2cccc(NC(=O)Nc3ccc(C(F)(F)F)cc3)c2O[C@@H]1CN(C)CC1CC1 do in these assays?
p53 mut binder: inactive; NFkB binder: inactive; STAT3 SMM: active; Myc binder: inactive

How did C[C@@H]1CCCCO[C@@H](CN(C)C(=O)Nc2ccc(C(F)(F)F)cc2)[C@@H](C)CN([C@H](C)CO)C(=O)c2cc(NS(C)(=O)=O)ccc2O1 do in these assays?
p53 mut binder: inactive; NFkB binder: inactive; STAT3 SMM: inactive; Myc binder: inactive

What do the screens show for `COc1ccc(CCNC(=O)[C@@H]2c3ccccc3C(=O)N(CC34CC5CC(CC(C5)C3)C4)[C@H]2c2ccc(CO)cc2)cc1`?
p53 mut binder: inactive; NFkB binder: inactive; STAT3 SMM: inactive; Myc binder: inactive

Results for C[C@H](CO)N1C[C@H](C)[C@@H](CN(C)CC2CC2)Oc2c(NC(=O)Nc3ccc(C(F)(F)F)cc3)cccc2C1=O ?
p53 mut binder: inactive; NFkB binder: inactive; STAT3 SMM: inactive; Myc binder: inactive

Results for Cc1cc2nc3c(=O)[nH]c(=O)nc-3n(C)c2cc1C=O ?
p53 mut binder: inactive; NFkB binder: inactive; STAT3 SMM: inactive; Myc binder: active

What do the screens show for `Cc1cc(-n2nc3ccccc3n2)c2oc(SCc3nnc(-c4ccccc4)o3)nc2c1`?
p53 mut binder: inactive; NFkB binder: inactive; STAT3 SMM: inactive; Myc binder: inactive

How did Cc1noc(C)c1S(=O)(=O)N(C)C[C@@H]1OCCCC[C@@H](C)Oc2ccc(N(C)C)cc2C(=O)N([C@H](C)CO)C[C@H]1C do in these assays?
p53 mut binder: inactive; NFkB binder: active; STAT3 SMM: inactive; Myc binder: active

How did Cc1noc(C)c1S(=O)(=O)N(C)C[C@H]1OCCCC[C@H](C)Oc2ccc(N(C)C)cc2C(=O)N([C@@H](C)CO)C[C@@H]1C do in these assays?
p53 mut binder: active; NFkB binder: inactive; STAT3 SMM: inactive; Myc binder: inactive

What do the screens show for `C[C@@H]1CN([C@@H](C)CO)C(=O)c2cccc(NC(=O)c3ccncc3)c2O[C@@H]1CN(C)Cc1ccc(Cl)c(Cl)c1`?
p53 mut binder: inactive; NFkB binder: inactive; STAT3 SMM: inactive; Myc binder: inactive

Results for C[C@@H]1CN([C@@H](C)CO)C(=O)Cc2cc(NC(=O)Nc3cccc4ccccc34)ccc2O[C@@H]1CN(C)Cc1ccc(C(=O)O)cc1 ?
p53 mut binder: inactive; NFkB binder: inactive; STAT3 SMM: inactive; Myc binder: inactive

What do the screens show for `Cc1noc(C)c1NC(=O)Nc1ccc2c(c1)C(=O)N([C@H](C)CO)C[C@H](C)[C@@H](CN(C)C(=O)C1CCCCC1)OCCCC[C@@H](C)O2`?
p53 mut binder: inactive; NFkB binder: inactive; STAT3 SMM: inactive; Myc binder: inactive

How did C[C@@H]1CN([C@H](C)CO)C(=O)c2cc(NS(=O)(=O)c3ccccc3)ccc2O[C@@H](C)CCCCO[C@H]1CN(C)C(=O)Nc1ccc(F)cc1 do in these assays?
p53 mut binder: inactive; NFkB binder: inactive; STAT3 SMM: inactive; Myc binder: inactive

How did COCCNC(=S)Nc1nc(OC)cc(OC)n1 do in these assays?
p53 mut binder: inactive; NFkB binder: inactive; STAT3 SMM: inactive; Myc binder: active

How did COc1ccc(S(=O)(=O)Nc2ccc3c(c2)C(=O)N([C@@H](C)CO)C[C@@H](C)[C@H](CN(C)Cc2ccc(C(=O)O)cc2)O3)cc1 do in these assays?
p53 mut binder: inactive; NFkB binder: inactive; STAT3 SMM: inactive; Myc binder: inactive

How did CCCC(NS(=O)(=O)c1ccc(C)cc1)C(=O)O (centres undefined) do in these assays?
p53 mut binder: inactive; NFkB binder: inactive; STAT3 SMM: inactive; Myc binder: active

How did c1ccc(Cn2ccnc2SCc2nnc(-c3ccccc3)o2)cc1 do in these assays?
p53 mut binder: active; NFkB binder: inactive; STAT3 SMM: inactive; Myc binder: active

What do the screens show for `C[C@@H]1CN([C@@H](C)CO)C(=O)Cc2cc(NC(=O)NC3CCCCC3)ccc2O[C@@H]1CN(C)Cc1ccncc1`?
p53 mut binder: inactive; NFkB binder: inactive; STAT3 SMM: inactive; Myc binder: inactive

Results for CN(C(=O)CSc1nnc(-c2ccc(Cl)cc2)n1-c1ccccc1)c1ccccc1 ?
p53 mut binder: inactive; NFkB binder: inactive; STAT3 SMM: inactive; Myc binder: inactive

What do the screens show for `O=C1O[C@@H](c2ccccc2)[C@@H](c2ccccc2)N2[C@@H](c3ccccc3OCCO)[C@]3(C(=O)Nc4ccccc43)[C@@H](C(=O)N3CCN(c4ncccn4)CC3)[C@H]12`?
p53 mut binder: inactive; NFkB binder: inactive; STAT3 SMM: inactive; Myc binder: inactive

What do the screens show for `NCCCN(Cc1ccco1)C1CCCC1`?
p53 mut binder: inactive; NFkB binder: inactive; STAT3 SMM: inactive; Myc binder: active
